Screens (PubChem BioAssay)
FLuc counter: counter-screen for miR-21 project: firefly luciferase inhibitors or activators; purified FLuc, Km substrates, luminescence inhibition; 360,000 compounds, 6.9% hits; Potency, µM (top dose mostly 57.5 µM), actives largely listed as inhibitors; AID 588342; P08659; note: nearly all actives have a fitted effect of over 55% in size
Target sequence (P08659 whole entry, looked up): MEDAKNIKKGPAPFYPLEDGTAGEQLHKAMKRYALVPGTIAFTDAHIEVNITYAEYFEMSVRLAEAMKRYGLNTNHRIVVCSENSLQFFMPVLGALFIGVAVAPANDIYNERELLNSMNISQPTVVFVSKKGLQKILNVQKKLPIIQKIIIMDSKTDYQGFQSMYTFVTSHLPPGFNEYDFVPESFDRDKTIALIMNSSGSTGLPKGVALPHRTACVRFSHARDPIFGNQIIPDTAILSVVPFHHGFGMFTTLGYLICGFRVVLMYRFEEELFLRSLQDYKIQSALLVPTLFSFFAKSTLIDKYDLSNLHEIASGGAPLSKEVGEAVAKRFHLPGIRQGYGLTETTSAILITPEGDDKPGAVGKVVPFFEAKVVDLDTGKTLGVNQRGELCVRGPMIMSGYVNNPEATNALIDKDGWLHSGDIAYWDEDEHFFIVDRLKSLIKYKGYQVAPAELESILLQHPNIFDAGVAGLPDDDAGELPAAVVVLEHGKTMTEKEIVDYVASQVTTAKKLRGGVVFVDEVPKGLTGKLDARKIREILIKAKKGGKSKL
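Biochemical qHTS of compounds, final roughly 60 µM downward over six points, against 10 nM purified firefly luciferase using Km concentrations of substrates (10 uM D-luciferin, 10 uM ATP) in Tris acetate pH 7.5 buffer; luminescence output.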
Luc counter: Kinase-Glo luciferase inhibition (counter-screen). Kinase-Glo luciferase, ATP luminescence, 8 min. Q27757. 200,000 compounds, 0.28% hits. AID 1379. Potency, µM (titrated, usually from 38.3 µM), hits mostly inhibitors; note: nearly all actives have a fitted effect of over 60% in size
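Kinase-Glo luciferase light output from ATP and luciferin was measured with 10 uM ATP, within the enzyme's linear range. Buffer: 50 mM imidazole pH 7.2, 50 mM KCl, 7 mM MgCl2, 0.01% Tween 20, 0.05% BSA; luminescence read after 8 min at ambient temperature.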
ELG1 genotox: genotoxicity induction in ELG1-luciferase HEK293T cells; AID 504466; HEK293T ELG1-luciferase reporter, luminescence, 16 h; 330,000 compounds, 1.3% hits; Potency, µM (series often up to 46 µM), most hits filed as activators; note: nearly all actives have a fitted effect of over 60% in size
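Screening used a luciferase reporter fused to human ELG1 in HEK293T cells. Luminescence was read on a CCD plate imager after 16 hr exposure and 30 min ONE-Glo incubation.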
SMN2 splice up: increases expression of the SMN2 splice variant | AID 1458 | Potency, µM (doses to about 46.1 µM), actives largely listed as activators | HEK293 SMN2-luciferase splicing reporter, luminescence, 30-36 h | 210,000 compounds, 2.8% hits; note: nearly all actives have a fitted effect of over 55% in size
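qHTS luciferase splicing reporter: luminescence rises when SMN2 exon 7 is included in transfected HEK293 cells. Compound exposure lasted 30-36 h at 37C, with 4.5 mM final sodium butyrate as control, followed by a ONE-Glo read.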
Rab9 promoter act: Rab9 promoter activation; Potency, µM (titrated, usually from 9.22 µM), hits mostly activators; 320,000 compounds, 2.8% hits; Huh7 Rab9 promoter-luciferase reporter, luminescence, 24 h; note: nearly all actives have a fitted effect of over 60% in size
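Steps: seed 1500 Huh7 Rab9-luc cells per well, rest 2 h at 37 °C; add compound in DMSO; incubate 24 h; add luciferase reagent, 10 min ambient; read luminescence.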
NPC1 promoter act: NPC1 promoter activation; Huh7 NPC1 promoter luciferase reporter, 24 h; Potency, µM (top dose mostly 9.22 µM), actives largely listed as activators; 320,000 compounds, 2.4% hits; AID 485313; note: nearly all actives have a fitted effect of over 60% in size
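Huh7 cells stably carrying NPC1 promoter–luciferase, plated in Opti-MEM with 10% FBS for 2 h, were exposed to compound in DMSO for 24 h at 37 °C; luciferase reagent was added for 10 min and luminescence read.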
Numbers stand for hits; . = inactive; ? = inconclusive; / = no result given; [ ] = another dose, or the depositor's remark. Hits are enriched below; roughly 7.5% of the tested compounds scored in any of these assays. Calls come from the whole dose curve; as a rule, active = well fitted curve in the direction sought with a large enough effect; inconclusive = small, poorly fitted or top-dose-only effect, or another doubt; inactive = no such curve, though single readings can be large; an effect the other way counts as inactive or inconclusive.

SMILES	FLuc counter	Luc counter	ELG1 genotox	SMN2 splice up	Rab9 promoter act	NPC1 promoter act
CCOC(=O)/C=C(\C)Sc1cc(O)c2ccccc2c1O	9.5µM	/	.	/	.	.
CC(C)CN(C(=O)c1cccc(S(=O)(=O)N2CCN(C)CC2)c1)C1CCS(=O)(=O)C1 (stereo unspecified)	.	/	.	/	.	.
Cc1nc(-c2ccc3c(c2)OCO3)cs1	15.1µM	.	.	?	.	.
Cc1cc(C)n(C(=O)CNC(=O)c2ccc(C(C)(C)C)cc2)n1	7.6µM	/	.	/	.	.
O=C(Nc1cccc(S(=O)(=O)N2CCCCCC2)c1)c1ccc2ccccc2n1	?	.	.	.	.	.
COc1ccc(NC(=O)c2cn(-c3ccccc3)nc2-c2ccc(C)cc2)cc1	?	/	/	.	/	/
O=C(Nc1ccccn1)c1ccco1	?	.	.	?	?	?
c1ccc(-c2cnc(CSc3nnc4ccccn34)o2)cc1	11µM	.	4.1µM	11µM	1µM	1.6µM
CCCOc1cccc(-c2cc(C(=O)NNC(=S)NCC)c3ccccc3n2)c1	0.76µM	.	.	.	?	.
CN(c1ccccc1)c1ncnc2c1cnn2C	.	/	/	/	/	/
O=C(CCCOc1ccccc1)Nc1nc2ccccc2[nH]1	11µM	.	?	/	?	?
O=C(Nc1ccc(N2CCOCC2)cc1)c1cnccn1	1.9µM	/	?	/	0.32µM	?
COc1ccc(/C=N/NC(=O)CCc2ccccc2)cc1O	.	.	.	.	.	.
O=C(CSc1ncn[nH]1)N/N=C/c1ccc(Br)cc1	15µM	/	.	/	.	.
COc1ccc(OC)c(NC(=O)Nc2nnc(N3CCCCC3C)s2)c1 (stereo unspecified)	19µM	/	.	/	.	.
O=C(COC(=O)c1ccco1)c1ccc(Cl)cc1	1.69µM	/	.	/	.	.
CC(C)C(=O)Nc1ccc(Nc2ccccc2)cc1	19µM	.	.	.	.	.
COc1ccc2sc(NC(=O)NC(=O)c3c(Cl)cccc3Cl)nc2c1	19µM	/	.	/	.	.
CC1CCCCN1C(=O)c1ccc(Br)o1 (stereo unspecified)	.	/	.	/	.	.
COc1ccc(C(=O)NC(=O)COC(=O)C2CC2C)cc1 (stereo unspecified)	/	/	.	/	/	/
COC(=O)c1cc(C(=O)OCC(=O)Nc2ccc(N3CCOCC3)cc2)cc([N+](=O)[O-])c1	/	/	.	/	/	/
N/C(=N\OC(=O)CCCc1ccccc1)c1ccccn1	2.13µM	.	.	.	.	.
O=C(CSc1nc(=O)n(CCN2CCOCC2)c2c1CCCC2)Nc1ccc(F)cc1F	.	/	.	/	.	.
COC(=O)CSc1nc2ccc(NC(=O)c3ccccc3C(=O)N3CCOCC3)cc2s1	.	/	.	/	.	.
O=C1NC(=O)/C(=C/c2cc3c(cc2Br)OCO3)S1	?	/	.	/	.	.
SMILES	FLuc counter	Luc counter	ELG1 genotox	SMN2 splice up	Rab9 promoter act	NPC1 promoter act
CCCC(=O)Nc1nc2ccc(C(=O)OCC)cc2s1	?	.	10.3µM	17.8µM	?	0.631µM
Cn1cccc1C(=O)NC(=O)COC(=O)c1ccccc1O	.	.	.	35µM	.	.
N/C(=N\OC(=O)C(c1ccccc1)c1ccccc1)c1ccccn1	.	.	.	.	.	.
Cc1cccn2cc(-c3c[nH]c4ccccc34)nc12	19µM	.	?	13µM	?	?
Cc1ccc(-c2cc(-c3nnc(SCC(=O)NCC(C)C)n3N)c3ccccc3n2)cc1	16.9µM	.	.	.	.	.
Cc1cc(C)c(C#N)c(OCC(=O)c2ccc(Br)cc2)n1	.	.	.	.	.	.
CCCC(=O)N/C(N)=N/c1nc(C)c2cc(C)ccc2n1	17µM	/	.	/	.	.
O=C(CSc1ccc(F)cc1)Nc1ccc(C2SCCS2)cc1	11µM	/	?	/	?	?
O=C(Nc1cccc(S(=O)(=O)NC2=NCCC2)c1)c1c(F)cccc1Cl	.	/	.	/	.	.
COc1ccc(-c2cc3nc(C)n(N)c(=O)c3s2)cc1	0.076µM	/	?	/	0.0032µM	0.079µM
Cn1c(N/N=C/c2ccccc2)nc2sc3c(c2c1=O)CCC3	15.1µM	.	.	.	.	.
O=c1[nH]c(/C=C/c2cccc3ccccc23)nc2ccccc12	.	.	.	.	?	.
COc1cccc(/C=C2\NC(=O)NC2=O)c1O	7.6µM	/	?	/	.	.
CC12CCC(=O)C=C1CCC1C2C(O)CC2(C)C1CCC2(O)C(=O)CO (stereo unspecified)	.	/	.	/	.	.
COCCNC(=S)NNC(=O)c1cc(C2CC2)nc2ccccc12	12µM	/	.	/	.	.
CCn1c(-c2ccco2)nc2ccccc21	19µM	.	.	.	.	.
CCOC(=O)c1cc(/C(C)=N/OC(=O)c2ccc(Cl)cc2)on1	.	/	.	/	.	.
Nc1ccc(NC(=O)c2ccc(C(=O)Nc3ccc(N)cc3)cc2)cc1	.	/	.	/	.	.
COc1ccc(C(=O)/C=C/c2cc(OC)c(O)c(OC)c2)c(F)c1	19µM	.	.	/	.	.
Cc1c(NC(=O)/C=C/c2cn(-c3ccccc3)nc2-c2ccccc2)c(=O)n(-c2ccccc2)n1C	21µM	.	.	.	.	.
CCc1ccccc1OCC(=O)NC1CCCC1	.	.	.	.	.	.
CCOC(=O)c1c(NC(=O)C2CCCN(S(=O)(=O)c3ccc(C)cc3)C2)sc2c1CCCC2 (stereo unspecified)	.	.	.	.	.	.
Cc1csc(NC(=O)CCn2c(=O)sc3ccccc32)n1	?	.	.	.	.	.
O=C(N/N=C/c1ccccc1)c1cc(-c2ccc3c(c2)OCO3)n[nH]1	.	.	.	.	.	.
CCCCC(=O)NC(=S)Nc1cccc(C(=O)O)c1	23.9µM	.	.	/	.	.
SMILES	FLuc counter	Luc counter	ELG1 genotox	SMN2 splice up	Rab9 promoter act	NPC1 promoter act
O=C(/C=C/c1ccc(Cl)cc1)N1CCOCC1	27µM	/	.	/	?	?
CCn1cc(/C=N/NC(=O)c2ccc3c(c2)OCO3)cn1	?	.	.	.	.	.
CCCC#CCN1CCN(C23CC4CC(CC(C4)C2)C3)CC1	.	/	.	/	.[1.84 µM]	.
CCOc1ccc(C(=O)/C=C/c2ccc(OC)c(OC)c2)cc1	16.9µM	.	.	.	.	.
COc1cc(C(CC(=O)NCc2ccc(F)cc2)N2Cc3ccccc3C2=O)cc(OC)c1OC (stereo unspecified)	.	/	/	/	/	/
COc1ccc2c(c1)-c1nc(/N=C/c3cccc(OC)c3O)sc1CC2	?	.	.	.[1.84 µM]	.	.
CCOC(=O)c1ccc(CN(Cc2ccc(OC)cc2)S(=O)(=O)c2cccc(C(F)(F)F)c2)cc1	.	/	/	/	/	/
CCOC(=O)c1c(-c2ccc(C)cc2)csc1NC(=O)c1ccc(C(C)(C)C)cc1	.	/	/	.	/	/
